The source of these data is ChEMBL document CHEMBL3433997, “St. Jude Leishmania screening dataset” (2016).

Type in all cases: functional
Experiment [1] deals with Solute carrier family 2, facilitated glucose transporter member 1 (Homo sapiens) (UniProt P11166). Put plainly: ST_JUDE_LEISH: Cytotoxicity at 2uM final concentration against transgenic Leishmania Mexicana promastigotes LmGLUT1 that are glucose transport deficient and complemented with the human glucose transporter GLUT1. Activity is measured by DNA content using SYBR green in vitro.
Chain of Solute carrier family 2, facilitated glucose transporter member 1 (Homo sapiens) (P11166 whole entry): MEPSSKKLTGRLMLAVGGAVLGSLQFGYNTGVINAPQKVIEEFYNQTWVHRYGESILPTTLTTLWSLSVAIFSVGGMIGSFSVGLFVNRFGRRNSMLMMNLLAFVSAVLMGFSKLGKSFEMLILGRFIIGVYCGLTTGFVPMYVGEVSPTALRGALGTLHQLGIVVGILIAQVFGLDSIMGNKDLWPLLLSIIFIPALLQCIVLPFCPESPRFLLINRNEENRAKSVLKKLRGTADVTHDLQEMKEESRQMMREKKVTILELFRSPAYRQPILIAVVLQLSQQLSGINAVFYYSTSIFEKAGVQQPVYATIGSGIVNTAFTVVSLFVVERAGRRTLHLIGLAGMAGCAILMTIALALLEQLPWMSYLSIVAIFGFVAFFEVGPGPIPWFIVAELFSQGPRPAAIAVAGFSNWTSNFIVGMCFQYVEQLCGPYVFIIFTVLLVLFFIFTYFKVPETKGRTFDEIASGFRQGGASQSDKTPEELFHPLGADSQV

Experiment [2] addresses Hexose transporter 1 (Plasmodium falciparum) (UniProt O97467). Put plainly: ST_JUDE_LEISH: Cytotoxicity at 2uM final concentration against transgenic Leishmania Mexicana promastigotes LmPfHT that are glucose transport deficient and complemented with the Plasmodium falciparum hexose transporter. Activity is measured by DNA content using SYBR green in vitro.
For experiment [3], the target named is Glucose transporter (Leishmania mexicana) (UniProt O61059). Put plainly: ST_JUDE_LEISH: Cytotoxicity at 2uM final concentration against transgenic Leishmania Mexicana promastigotes LmGT2 that are glucose transport deficient and complemented with the L. Mexicana glucose transporter 2. Activity is measured by DNA content using SYBR green in vitro.

As a reminder, the inhibition is the relative decrease from the control value, in per cent.

On to `COc1cccc(C(=O)Nc2ccc(Nc3nc(C)cc(N(C)C)n3)cc2)c1OC`, for which the results for the inhibition in experiment [1], in experiment [2] and in experiment [3] were 2.81%, 4.32% and 1%, respectively.

Turning to `O=C(N[C@@H](Cc1ccccc1)[C@H](O)CNC1CCCCC1)c1cc(C2CCCC2)cc(N2CCCC2=O)c1`, the inhibition in experiment [1] was -1.39%; in experiment [2], -1.21%; in experiment [3], -3.12%.

`CCNc1cc(-c2cccc(OC)c2)nc(Nc2ccc(F)cc2)n1`: the inhibition was 7.43% in experiment [1], 7.1% in experiment [2] and 2.87% in experiment [3].

Turning to `COc1cc2nc(N3CCC(CNC(=O)c4ccc(-c5ccc(C(=O)N(C)C)cc5OCCN(C)C)cc4)CC3)nc(N)c2cc1OC`, the inhibition in experiment [1] was found to be 0.34%; in experiment [2] it was 0.98%; in experiment [3] it was 0.37%.

As to `CCN(CC)c1ccc(C=CC(=O)NCCN2CCC(N(C)C3CCCCC3C)CC2)cc1` (stereo not drawn), the figures for the inhibition in experiment [1], in experiment [2] and in experiment [3] were -2.14%, -0.93% and -0.02%, respectively.

Turning to `CCCc1cc(Cc2cnc(N)nc2N)ccc1OCCCCCC(=O)O`, the figures for the inhibition in experiment [1], in experiment [2] and in experiment [3] were 1.42%, 2.24% and 1.32%, respectively.

As for `Cc1sc(CNCCCNc2cc(=O)c3ccccc3[nH]2)c(C(F)(F)F)c1C`, the results for the inhibition in experiment [1], in experiment [2] and in experiment [3] were -2.84%, -0.65% and -0.52%, respectively.

As to `COCCNCC(O)Cn1c2ccc(Cl)cc2c2cc(Cl)ccc21` (stereo not drawn), the inhibition was -1.12% in experiment [1], -1.7% in experiment [2] and -0.53% in experiment [3].

Consider `COc1cccc(-c2cc(C(F)(F)F)n3ncc(C(=O)Nc4cc(C)ccc4O)c3n2)c1`, for which the figures for the inhibition in experiment [1], in experiment [2] and in experiment [3] were 2.75%, 3.89% and 3.36%, respectively.

With `Cc1ccc(NC(=O)c2ccc(CN3CCCN(Cc4cccc(O)c4)CC3)cc2)cc1`, the inhibition is -1.8% in experiment [1], -0.37% in experiment [2] and 1.37% in experiment [3].

In the case of `COC(=O)C(c1ccc(NC(=O)[C@H](CC(C)C)NC(=O)OC(C)(C)C)cc1)c1ccc(NC(=O)[C@H](CC(C)C)NC(=O)OC(C)(C)C)cc1`, the values for the inhibition in experiment [1], in experiment [2] and in experiment [3] were -0.28%, 0.91% and 0.27%, respectively.

As to `Cc1cc2[nH]c(-c3ccc(C(=O)NCCCN4CCN(c5cccc(Cl)c5)CC4)cc3F)nc2cc1Cl`, the inhibition was -0.3% in experiment [1], 0.43% in experiment [2] and -0.02% in experiment [3].

On to `O=C(N1CCN(c2ccnc3cc4c(cc23)N(Cc2ccccc2)CC4)CC1)C(F)(F)F`, for which the values for the inhibition in experiment [1], in experiment [2] and in experiment [3] were 2.23%, 3.24% and 4.39%, respectively.

Regarding `CCCC(C)NC[C@@H](O)[C@H](Cc1ccccc1)NC(=O)c1cc(NCC)cc(N2CCCCS2(=O)=O)c1` (stereo partly drawn), the inhibition in experiment [1] was 0.32%; in experiment [2], 0.76%; in experiment [3] it was -2.92%.

Take `CC(C)c1cc(Oc2c(I)cc(CCNC(=N)N)cc2I)ccc1O`: the inhibition is -0.6% in experiment [1], -0.01% in experiment [2] and -2.44% in experiment [3].

As for `O=C(NC1CCN(Cc2ccccc2O)C1)c1cccc(C(F)(F)F)c1` (stereo not drawn), the inhibition in experiment [1] was 0.25%; in experiment [2], 0.49%; in experiment [3], -9.49%.

As for `Cc1nnsc1C(=O)Nc1cccc(-c2ccc(-c3nc4cc(C(F)(F)F)ccc4[nH]3)cc2)c1`, the inhibition was 1.55% in experiment [1], 2.49% in experiment [2] and -1.08% in experiment [3].

As to `O=C(Nc1ccc(-c2cccc(-c3nc4ccccc4[nH]3)c2)cc1)NC1CC1c1ccccc1` (stereo not drawn), the inhibition in experiment [1] is 1.87%; in experiment [2], 1.77%; in experiment [3] it was -0.17%.

Take `CN1CCOc2ccc(Nc3nnc(-c4cccc(-c5cccnc5)c4)o3)cc2C1`: the inhibition was 3.12% in experiment [1], 2.67% in experiment [2] and 1.35% in experiment [3].

Consider `CC1CC(C)CN(CC(O)CNC(=O)Nc2ccc(Br)cc2)C1` (stereo not drawn), for which the inhibition worked out at 6.62% in experiment [1], 5.27% in experiment [2] and 3.33% in experiment [3].

As to `N=c1n(CCN2CCCCC2)c2ccccc2n1CC(=O)c1cccc([N+](=O)[O-])c1`, the results for the inhibition in experiment [1], in experiment [2] and in experiment [3] were 2.8%, 4.32% and 0.59%, respectively.
